Screens from PubChem BioAssay.
Rows were chosen to be rich in hits. Some 7.8% of all compounds tested hit in one or more screens of this group.
Cav3 T inh = Cav3.2 calcium influx blockers – cell-based, Fluo-4 calcium fluorescence, FDSS, MLSMR library, primary screen; Voltage-dependent T-type calcium channel subunit alpha-1H (Homo sapiens), O95180; Cav3.2-expressing cells; active compounds read low; B-score at 10 µM; 100,000 compounds, 4% hits; AID 449739, 2010;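 active means single-dose well whose peak fluorescence ratio is a statistical outlier from its plate by either plate-standardised score or position-corrected B-score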
PostGolgi yeast = phenotypic screen on post-Golgi transport, primary screen; post-Golgi transport phenotypic cell assay; inhibition, % at 10 µM; 98,000 compounds, 0.9% hits; AID 739, 2007;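 further: yeast cells grown in 1536-well plates; yeast grown about 18 h at 30C before absorbance read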
sEH activator = soluble epoxide hydrolase activators, primary screen, biochemical, human sEH; activation, % at 2 µM; purified human sEH enzymatic activity, activator screen; 91,000 compounds, 0.04% hits; AID 717, 2007; Bifunctional epoxide hydrolase 2 (Homo sapiens), P34913; in the data active means activation above about 37%
Target sequence (P34913 whole entry, looked up): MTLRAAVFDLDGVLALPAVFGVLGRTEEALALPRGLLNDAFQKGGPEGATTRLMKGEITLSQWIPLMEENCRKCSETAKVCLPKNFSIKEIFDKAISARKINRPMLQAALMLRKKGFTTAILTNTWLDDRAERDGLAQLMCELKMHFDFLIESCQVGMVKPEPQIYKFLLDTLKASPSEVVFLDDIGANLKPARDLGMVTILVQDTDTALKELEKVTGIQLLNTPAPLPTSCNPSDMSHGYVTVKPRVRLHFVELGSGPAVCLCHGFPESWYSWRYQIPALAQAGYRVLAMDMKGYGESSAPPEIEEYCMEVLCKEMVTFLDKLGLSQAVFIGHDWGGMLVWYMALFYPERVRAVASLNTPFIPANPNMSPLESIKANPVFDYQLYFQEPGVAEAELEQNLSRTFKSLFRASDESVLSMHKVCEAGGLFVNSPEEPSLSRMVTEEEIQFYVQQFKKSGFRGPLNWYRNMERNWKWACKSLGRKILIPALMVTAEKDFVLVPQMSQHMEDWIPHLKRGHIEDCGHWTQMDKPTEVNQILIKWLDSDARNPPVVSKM
PostGolgi ctrl = growth inhibition of yeast control strain, primary screen, counter-screen for post-Golgi transport modulator project. AID 738, 2007. efflux-deficient yeast background strain, growth absorbance A615, 16 h. 98,000 compounds, 5% hits. inhibition, % at 10 µM
sEH inhibitor = soluble epoxide hydrolase inhibitors, primary screen, biochemical, human sEH | recombinant human sEH enzymatic activity assay | inhibition, % at 2 µM | 91,000 compounds, 0.34% hits; in the data active means inhibition above about 80%
* hit, by the source's call; . = no result shown. Unless noted, no stated cut-off is given here; in the data, active means inhibition above about 30%; inactive means the rest.

SMILES	Cav3 T inh	PostGolgi yeast	sEH activator	PostGolgi ctrl	sEH inhibitor
COc1ccc(/C=N/NC(=O)Cc2csc(Nc3cccc(C(F)(F)F)c3)n2)cc1C	-3.9*	9	-10	20	10
C1CCC(Nc2nnnn2C2CCCCC2)CC1	.	-5	.	6	.
O=c1c2ccccc2nc(SCc2ccccc2)n1Cc1ccco1	-5.8*	19	-7	18	7
Cc1ccc(N=Cc2c(O)n(-c3ccc4c(c3)OCO4)c(=O)c3ccccc23)cc1	.	30*	-7	6	7
Cc1ccc(-c2noc(CN(C(=O)C(c3ccccc3)c3ccccc3)C(C)C)n2)cc1	-8.5*	-2	-6	12	9
CCOC(=O)c1sc(NC(=O)c2cc(-c3ccccc3)nc3ccccc23)c(C#N)c1C	-4.1*	-11	3	9	-3
Cc1c(C(=O)NNc2cc(=O)n(C)c(=O)n2C)cccc1[N+](=O)[O-]	0.57	.	.	.	.
Cc1ccc(C2CC(=O)c3cnc(N4CCc5ccccc5C4)nc3C2)cc1 (stereo not given)	-3.5	7	2	27	-3
CC1=C(C(=O)Nc2ccccc2)C(c2ccc(C(C)C)cc2)N2C(=O)CSC2=N1 (stereo not given)	-1.7	-5	1	8	1
CCOC(=O)C(NC(=O)CC)(Nc1nc2c(s1)CCCC2)C(F)(F)F (stereo not given)	0.36	.	-12	.	8
CCC(SC1=N/C(=C/c2ccccc2OC)C(=O)N1c1ccccc1)C(=O)Nc1cc(C)on1 (stereo not given)	-4.8*	2	1	6	2
CCOc1ccc(N(C(=O)/C=C/C(=O)Nc2cc(C)on2)C(C(=O)NC2CCCC2)c2ccccc2C)cc1 (stereo not given)	-5.4*	2	5	2	-4
Cc1ccc(S(=O)(=O)n2nc(OC(=O)c3c(-c4ccccc4Cl)noc3C)cc2N)cc1	-7.4*	-1	-1	1	0
CC(=O)c1c(C)n(-c2ccccc2)c2ccc(O)cc12	-0.079	-8	-4	7	6
Cc1cccc(NC(=S)NC(=O)/C=C/c2ccco2)n1	1.6	-8	-3	12	4
CCOP(=O)(c1ccccc1)c1nc(-c2ccc(F)cc2)oc1N1CCCCC1 (stereo not given)	.	-2	.	32*	.
O=C(Nc1cccnc1)Nc1ccc(Br)cc1Cl	-0.34	-10	-25	35*	28
Cc1cc(OCC(=O)O)c2cccc(C)c2n1	0.086	19	0	2	0
c1cncc(-c2nc(-c3ccco3)cs2)c1	-0.18	0	.	-5	.
CCCCCOc1ccc(CN2CCOCC2)cc1Cl	.	95*	.	55*	.
CCc1nc(C)cc(N)c1OCc1ccccc1	-1.2	-5	14	7	-16
Cc1ccc(S(=O)(=O)N2CCN(C(=O)c3ccccc3)C2C(C)C)cc1 (stereo not given)	-1.1	1	0	31*	0
Cc1ccc(C(=O)CSc2nc3cc(S(=O)(=O)N4CCOCC4)ccc3o2)cc1	-1.8	-7	.	39*	.
Cc1ccc(C(=O)Nc2ccccc2-c2ccccc2)o1	-2.2	6	4	35*	-1
O=C(c1ccc(COc2ccc(Cl)cc2)o1)N1CCN(Cc2ccc3c(c2)OCO3)CC1	-3.3	.	-10	52*	8
SMILES	Cav3 T inh	PostGolgi yeast	sEH activator	PostGolgi ctrl	sEH inhibitor
Cc1ccc(N(CC(=O)Nc2cccc(C)c2)S(=O)(=O)c2cccc3nonc23)cc1	-0.47	-5	4	6	-1
CCOc1cc(S(=O)(=O)n2cc(-c3ccc(F)cc3)c(N)n2)cc(OCC)c1OCC	-5.5*	4	-7	8	9
C#CCNC(=O)C1=C[C@H](C2CCCCC2)C[C@H](OCCCCO)O1	-0.12	.	.	.	.
COC(=O)NCC12CC3CC(C1)CC(CNC(=O)OC)(C3)C2	0.11	0	.	33*	.
CN1CC(=O)N/C1=N\C(=O)Nc1ccc2c(c1)N(C)C(=O)CS2	-0.77	0	8	-2	-6
COC(=O)C(NC(=O)c1ccc(C)cc1)(Nc1cccc(C)n1)C(F)(F)F (stereo not given)	-4.6*	.	-7	.	8
